The source made the active and inactive calls.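 Rule for the calls: active = cell killing, with a fitted half-maximal concentration at or below twice the top valid dose tested; inconclusive = flat curve losing 30 to 70% signal, or unreliable fit; inactive = effect in the rising direction, plus the rest.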
Assay: viability loss in A549 lung cells – cell-based, CellTiter-Glo luminescence, 72 h, dry powder, cytotoxicity control, dose response (AID 1053193)
Details: CellTiter-Glo ATP luminescence; series mostly up to 50 µM
With `COc1ccc(Nc2ccccc2N)cc1` the outcome was “inactive”. For `Cc1cc(C)c(S(=O)(=O)NCCn2c(C)cc3ccccc32)c(C)c1`, the outcome was “inactive”. With `O=C(O)C1CCN(c2nc(-c3ccccc3)c3cc(Br)ccc3n2)CC1` the outcome was “inactive”. For `COc1cc(CC2C(=O)Nc3ccccc32)cc(C)c1O` (stereo not given), the outcome was “inactive”. With `Cc1cccc(NC(=O)NCc2ccc3c(c2)cc(C)n3C)c1` the outcome was “inactive”. In the case of `CNc1ccccc1C(C)(C)c1cc(-c2cccc(OC)c2)no1`, the outcome is reported as “inactive”. In the case of `Cc1ccc(CSc2nc3[nH]ncc3c(=O)[nH]2)cc1`, the outcome is reported as “inactive”. In the case of `OCc1ccc(-c2nn(Cc3ccccc3)c3ccccc23)o1`, the outcome is reported as “inactive”. With `CCc1ccc(-n2c(=S)sc3c(=O)n(-c4ccccc4C)c(SCC(=O)O)nc32)cc1` the outcome was “inactive”. With `CCc1cccc2c1NC1(CCCC1)CC2C` (stereo not given) the outcome was “inactive”. With `Cc1ccc(S(=O)(=O)NCc2ccc3c(c2)cc(C)n3C)cc1` the outcome was “inactive”. In the case of `Cc1cc2cc(CNC(=O)Nc3ccc(Cl)c(Cl)c3)ccc2n1C`, the outcome is reported as “inactive”. With `Cc1cc2ccccc2n1CCNC(=O)COc1ccc2ccccc2c1` the outcome was “inactive”. With `O=C(c1c(F)cccc1F)N(Cc1ccccc1)Cc1ccccc1` the outcome was “inactive”. For `Cc1cc2cc(CNC(=O)Nc3cccc(Cl)c3)ccc2n1C`, the outcome was “inactive”.
